According to PubChem BioAssay AID1159580 (chemical genetic matrix, 2015):
Out of some 5,500 compounds screened, about 2,000 (36%) were called active. About 18% were inconclusive and are not listed. No stated cut-off is given here; in the data, active means normalized growth mostly below about 0.91 (no sharp cut-off); inconclusive means no clear call, values can overlap the other calls; inactive means mostly above about 0.92. The list shows a part of the results.

Assay: chemical genetic growth profiling, strain panel (AID 1159580);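 further: tested at 20 µM; growth read once vehicle control cultures reached saturation at 30 °C; 1 = growth at the plate median or of vehicle wells; lower values mean less growth of the strain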
Conditions: S. cerevisiae deletion strains, growth OD

Measured: normalized growth

O=C(NCC1COc2ccccc2O1)c1ccc(Cl)cc1 (stereo unspecified)
inactive: locus YAR019C, strain CDC15, hits give low values 0.956 | locus YBL105C, strain PKC1, hits give low values 0.952 | locus YBR135W, strain CKS1, hits give low values 0.935 | locus YBR136W, strain MEC1, hits give low values 0.957 | locus YBR160W, strain CDC28, hits give low values 0.959 | locus YDL017W, strain CDC7, hits give low values 0.944 | locus YDL028C, strain MPS1, hits give low values 0.951 | locus YDL101C, strain DUN1, hits give low values 0.98 | locus YDL108W, strain KIN28, hits give low values 0.951 | locus YDL132W, strain cdc53, hits give low values 0.936 | locus YDL214C, strain PRR2, hits give low values 0.837 | locus YDR052C, strain DBF4, hits give low values 0.973 | locus YDR054C, strain cdc34, hits give low values 0.933 | locus YDR226W, strain ADK1, hits give low values 0.949 | locus YDR477W, strain SNF1, hits give low values 0.734 | locus YER123W, strain YCK3, hits give low values 0.75 | locus YFL009W, strain cdc4, hits give low values 0.942 | locus YFL029C, strain CAK1, hits give low values 0.933 | locus YFR003C, strain YPI1, hits give low values 0.956 | locus YFR028C, strain CDC14, hits give low values 0.942 | locus YGR040W, strain KSS1, hits give low values 0.692 | locus YGR052W, strain FMP48, hits give low values 0.899 | locus YGR092W, strain DBF2, hits give low values 0.753 | locus YHR079C, strain IRE1, hits give low values 0.759 | locus YHR082C, strain KSP1, hits give low values 0.88 | locus YHR205W, strain SCH9, hits give low values 0.901 | locus YIL147C, strain SLN1, hits give low values 0.929 | locus YJL095W, strain BCK1, hits give low values 0.586 | locus YJL128C, strain PBS2, hits give low values 0.948 | locus YJL157C, strain FAR1, hits give low values 0.84 | locus YJR016C, strain ILV3, hits give low values 0.936 | locus YJR066W, strain TOR1, hits give low values 0.714 | locus YKL048C, strain ELM1, hits give low values 0.895 | locus YKL067W, strain YNK1, hits give low values 0.842 | locus YKL101W, strain HSL1, hits give low values 0.92 | locus YKL193C, strain SDS22, hits give low values 0.933 | locus YLR113W, strain HOG1, hits give low values 0.935 | locus YLR133W, strain CKI1, hits give low values 0.88 | locus YLR403W, strain SFP1, hits give low values 0.699 | locus YML070W, strain DAK1, hits give low values 0.827 | locus YMR001C, strain CDC5, hits give low values 0.896 | locus YMR205C, strain PFK2 (second series), hits give low values 0.82 | locus YMR277W, strain FCP1, hits give low values 0.923 | locus YNL006W, strain LST8, hits give low values 0.929 | locus YNL020C, strain ARK1, hits give low values 0.86 | locus YNL161W, strain CBK1, hits give low values 0.958 | locus YNL183C, strain NPR1, hits give low values 0.796 | locus YNL207W, strain RIO2, hits give low values 0.91 | locus YNL222W, strain SSU72, hits give low values 0.948 | locus YNL307C, strain MCK1 (second series), hits give low values 0.872 | locus YOL078W, strain AVO1, hits give low values 0.93 | locus YOL136C, strain PFK27, hits give low values 0.802 | locus YOR061W, strain CKA2, hits give low values 0.886 | locus YOR119C, strain RIO1, hits give low values 0.723 | locus YOR231W, strain MKK1, hits give low values 0.771 | locus YOR329C, strain SCD5, hits give low values 0.938 | locus YPL204W, strain HRR25, hits give low values 0.682 | locus YPL209C, strain IPL1, hits give low values 0.952 | locus YPL256C, strain CLN2, hits give low values 0.867 | locus YPR025C, strain CCL1, hits give low values 0.951 | locus YPR106W, strain ISR1, hits give low values 0.968 | locus YPR111W, strain DBF20, hits give low values 0.962 | strain NNK1, hits give low values 0.958 | strain TSCII, hits give low values 0.92
active: locus YER133W, strain GLC7, hits give low values 0.463 | locus YFR019W, strain FAB1, hits give low values 0.745 | locus YHR030C, strain SLT2, hits give low values 0.638 | locus YJR066W, strain TOR1 (second series), hits give low values 0.561 | locus YKL203C, strain TOR2, hits give low values 0.708 | locus YPL031C, strain PHO85, hits give low values 0.662 | locus YPL153C, strain RAD53, hits give low values 0.649
